# Assay results: ChEMBL document CHEMBL3988442, “University of Dundee, Small-Polar-MMV Screening Library” (2021)
# About 420 (0.61%) of roughly 69,000 compounds showed an effect of 50% or more. The full list was thinned out, with strong results kept by preference.
# Target: T1, Histidine--tRNA ligase (Leishmania infantum) (UniProt A4I591)
# T1 sequence (whole entry): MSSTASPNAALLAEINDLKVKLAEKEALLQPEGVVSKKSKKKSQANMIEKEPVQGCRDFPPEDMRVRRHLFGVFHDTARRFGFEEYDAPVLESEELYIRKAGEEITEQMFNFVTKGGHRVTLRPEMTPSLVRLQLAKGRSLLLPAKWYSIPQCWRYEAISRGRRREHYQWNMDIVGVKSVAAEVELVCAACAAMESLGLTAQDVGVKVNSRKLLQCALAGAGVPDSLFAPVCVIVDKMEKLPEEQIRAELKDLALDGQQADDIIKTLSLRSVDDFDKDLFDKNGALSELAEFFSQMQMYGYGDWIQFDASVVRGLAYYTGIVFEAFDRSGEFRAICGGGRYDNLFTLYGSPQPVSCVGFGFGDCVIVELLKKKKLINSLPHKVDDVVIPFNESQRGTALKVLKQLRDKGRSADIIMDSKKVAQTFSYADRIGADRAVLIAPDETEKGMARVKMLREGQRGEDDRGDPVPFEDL
# Experiment: Leishmania infantum Histidine tRNA synthetase (LdHisRS)
# Assay type: functional
# Parameters: scale not given: in the data most compounds retested in dose-response had high values
# Conditions: 30 µM
row,Compound,Percent Effect [%]
1,COc1ccc(C(=O)N2CCN(c3cc(CCN)nc(C)n3)CC2)cc1,50.4
2,CCc1oc(C(=O)N2CC[C@H]3CC[C@@H](C2)N3)cc1CN(CC)CC,12.6
3,Cc1nc([C@@H]2C[C@@H]3CCN(C(=O)c4ccsc4)C[C@H]3O2)no1,0
4,Cc1nnc([C@@H]2CC[C@@H]3[C@@H](CCN3C3CCC3)O2)o1,5.26
5,O=C1CCC(C(=O)Nc2ccc(=O)n(Cc3ccccc3Cl)c2)N1 (configuration not stated),20.5
6,CNC(=O)CN1CCO[C@H]2CN(CC3CCOCC3)C[C@H]21,32
7,Cn1cc(-c2c(C#N)c(N)nc3c2CCc2[nH]ccc2-3)cn1,97.4
8,CN(C)CCN1C(=O)CC[C@@H]2[C@H]1CCN2C(=O)c1ccc(C#N)cc1,17.1
9,Cc1ncc(CN(C)C2CCCN(c3cccnn3)C2)s1 (configuration not stated),6.74
10,NCC1Cc2cc(Oc3cc(F)c(CN4CCCC4)c(F)c3)ccc2O1 (configuration not stated),57.5
11,COC[C@]12COC[C@H]1CN(S(=O)(=O)c1cccnc1)C2,14
12,CCc1ccc(C(=O)O)cc1S(=O)(=O)Nc1ccc(=O)n(C)c1,21.4
13,CCCn1cc(NC(=O)c2cccnc2O)ccc1=O,17.1
14,O=C(NCc1cccnc1)[C@H]1CC[C@@H]2[C@@H](CCN2c2ncccn2)O1,7
15,O=C(c1ccco1)N1CC[C@H]2[C@H]1CCN2S(=O)(=O)C1CC1,5.26
16,COCCNc1cc(-c2ccccc2CCN)c2cc[nH]c2n1,4.84
17,COC[C@@]12CC[C@@H](N3CCOCC3)C[C@H]1CCN(c1ncccc1F)C2,19.4
18,Cc1cc2nc(SCC(=O)N3CCCC3)n(-c3ccccc3)c(=O)c2[nH]1,51.4
19,Cc1nc(CN2C[C@@H]3CN(C(=O)c4cnccn4)C[C@@H]3C2=O)cs1,2.94

row,Compound,Percent Effect [%]
1,Cc1nc[nH]c1CNC1CC(=O)N(CCc2cccc(Cl)c2)C1 (configuration not stated),7.45
2,CNC(=O)[C@@]12CCO[C@@H]1CCN(S(=O)(=O)c1cc(C)cc(C)c1)C2,13
3,c1cnn(CCCO[C@@H]2CN(C3CCOCC3)[C@@H]3CCCO[C@@H]32)c1,15.3
4,CN(Cc1ccco1)C(=O)c1ccc(=O)n(C)c1,14.9
5,Cc1c(-c2cc(C(F)(F)F)nc(N3CCC(N)CC3)n2)cnn1C,19.4
6,CN(CC1CCCCO1)c1nc(-c2cccnc2)nc2c1CCNC2 (configuration not stated),9.95
7,CSCC(=O)N1C[C@H]2CC[C@@H]1CN(Cc1ccccc1)C2,26.9
8,CCn1nc2c(cc1=O)CN(c1ncnc3sccc13)CC2,102
9,COCCn1cc(NCc2cn(C)nc2-c2ccncc2)cn1,51.8
10,CC(=O)Nc1ccc2nc(CN(C)Cc3snnc3C)ccc2c1,61.2
11,COc1cccc(CN(C)C(=O)CN2CC(n3nc(C)cc3C)C2)c1,62.9
12,c1cncc(NCCNC2CCSC2)c1 (configuration not stated),62.9
13,Cc1nc(N2CCCC2)nc2c1CCN(C(=O)C1CCC1)CC2,51.3
14,C[C@H](NS(C)(=O)=O)C(=O)NCc1cc(-c2ccco2)n(CC(F)(F)F)n1,-80
15,Cc1nn(C)c(C)c1-c1cc(-c2cnn(C)c2C2CC2)c(C#N)c(N)n1,19
16,c1cnc(N2C[C@H]3CCN(CCN4CCCC4)C[C@H]3C2)cn1,25.7
17,O=C(c1cc(=O)n(-c2ccccc2)[nH]1)N1CCOCC(O)C1 (configuration not stated),6.2
18,C[C@H](NS(C)(=O)=O)C(=O)NCc1cc(-c2ccco2)n[nH]1,51.4
19,Cc1ncc(C(=O)N2CC[C@@]3(O)CCN(C(=O)N(C)C)C[C@H]3C2)cn1,10.6

row,Compound,Percent Effect [%]
1,c1ccc(-n2ccc(CNCC3CCCN3c3cccnn3)n2)cc1 (configuration not stated),25.4
2,CN(C)CCO[C@H]1CN(Cc2ccc3c(c2)OCO3)[C@@H]2COC[C@H]12,17.1
3,CNc1cc(-c2ccccc2CN)c2cc[nH]c2n1,80.7
4,O=C(NCc1ccccn1)[C@]12COC[C@H]1CN(Cc1cccnc1)C2,11.1
5,Cc1oc(C)c(C(=O)N2CCN(Cc3cscn3)CC2)c1C,13.3
6,Cc1ccccc1C(=O)NCc1ccc(N2CCNC(=O)C2)cc1,44.2
7,O=C(CN1CCc2cncnc2C1)NCCOc1cccc(Cl)c1,18.4
8,CCC1CN(CC(=O)NCCN2CCCCC2)c2ccccc2S1 (configuration not stated),27.2
9,COc1ccc(NC(=O)N2CCCC2c2ccncc2)cn1 (configuration not stated),13.2
10,COc1cccn(CC(=O)N2CCCC3(CCCO3)CC2)c1=O (configuration not stated),101
11,CN(Cc1nc(N)c2ccccc2n1)CC1CCCN1c1cccnn1 (configuration not stated),21.3
12,C[C@H](NC(=O)N1CCC(Cc2ccccc2)CC1)C(=O)O,-5
13,Cc1nn(C)c(C)c1S(=O)(=O)N1CC[C@@H]2O[C@@H](C)C[C@H]2C1,7.69
14,c1cncc(NCCCNC2CCSC2)c1 (configuration not stated),28.6
15,CO[C@H]1CN(C(=O)c2ccc[nH]2)[C@@H]2COC[C@H]12,-140
16,CN1CCCc2cc(-c3cncn3CCNC3CCS(=O)(=O)C3)ccc21 (configuration not stated),26.8
17,COCCNC(=O)Cn1c(-c2ccco2)cc2cccnc21,14.8
18,O=C(Nc1ccccc1Cl)N1CCN(CC2CC2)[C@@H]2CS(=O)(=O)C[C@@H]21,8.2
19,COc1ccc(-c2nc(CCNCc3ccncc3)co2)cc1,24.5
